# Bioassay records deposited in PubChem by several laboratories.
# An excerpt weighted towards active compounds, which were near 3.4% of everything screened.
# HGIII-sPLA2 inh – human group III sPLA2 inhibitors, primary screen, biochemical, QFRET, BODIPY PC-A2 liposome substrate. Group 3 secretory phospholipase A2 (Homo sapiens), Q9NZ20. QFRET BODIPY PC-A2 liposome hydrolysis, fluorescence. inhibition, % at 12.2 µM. 370,000 tested, 0.56% active;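 active = inhibition above mean plus 3 SD of compounds lying within the high and low control bounds, cut at about 19% in these data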
# ADAM17 inh – ADAM17 inhibitors, primary screen, biochemical, QFRET | Disintegrin and metalloproteinase domain-containing protein 17 (Homo sapiens), P78536 | recombinant ADAM17, EDANS/DABCYL FRET peptide cleavage | inhibition, % at 6.95 µM | 370,000 tested, 0.83% active;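 active = inhibition above the mean of compounds lying between control limits plus 3 SD, set per campaign, cut at about 8.5% in these data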
# proKLK7 act – proKLK7 zymogen activators, primary screen, biochemical, fluorescence intensity; 370,000 tested, 0.9% active; purified proKLK7, EDANS-DABCYL substrate fluorescence; 100% is mature enzyme control, 0% vehicle; activation, % at 7 µM;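 active = activation above the mean of all tested compounds plus 3 SD, computed per campaign excluding outliers beyond control limits, cut at about 13% in these data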
# CendR NRP1 mod – modulators of CendR peptide binding to NRP-1, primary screen, biochemical, fluorescence polarization, uHTS. Neuropilin-1 (Homo sapiens), O14786. FAM-RPARPAR peptide binding to NRP-1. inhibition, % at 25 µM. 360,000 tested, 0.85% active. AID 602438, 2012;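 active = inhibition or corrected inhibition above about 18%, plus a signal ratio from 0.5 to 1.5, limit read from the data, passing the limit was not always enough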
# Target sequence (O14786 whole entry, looked up): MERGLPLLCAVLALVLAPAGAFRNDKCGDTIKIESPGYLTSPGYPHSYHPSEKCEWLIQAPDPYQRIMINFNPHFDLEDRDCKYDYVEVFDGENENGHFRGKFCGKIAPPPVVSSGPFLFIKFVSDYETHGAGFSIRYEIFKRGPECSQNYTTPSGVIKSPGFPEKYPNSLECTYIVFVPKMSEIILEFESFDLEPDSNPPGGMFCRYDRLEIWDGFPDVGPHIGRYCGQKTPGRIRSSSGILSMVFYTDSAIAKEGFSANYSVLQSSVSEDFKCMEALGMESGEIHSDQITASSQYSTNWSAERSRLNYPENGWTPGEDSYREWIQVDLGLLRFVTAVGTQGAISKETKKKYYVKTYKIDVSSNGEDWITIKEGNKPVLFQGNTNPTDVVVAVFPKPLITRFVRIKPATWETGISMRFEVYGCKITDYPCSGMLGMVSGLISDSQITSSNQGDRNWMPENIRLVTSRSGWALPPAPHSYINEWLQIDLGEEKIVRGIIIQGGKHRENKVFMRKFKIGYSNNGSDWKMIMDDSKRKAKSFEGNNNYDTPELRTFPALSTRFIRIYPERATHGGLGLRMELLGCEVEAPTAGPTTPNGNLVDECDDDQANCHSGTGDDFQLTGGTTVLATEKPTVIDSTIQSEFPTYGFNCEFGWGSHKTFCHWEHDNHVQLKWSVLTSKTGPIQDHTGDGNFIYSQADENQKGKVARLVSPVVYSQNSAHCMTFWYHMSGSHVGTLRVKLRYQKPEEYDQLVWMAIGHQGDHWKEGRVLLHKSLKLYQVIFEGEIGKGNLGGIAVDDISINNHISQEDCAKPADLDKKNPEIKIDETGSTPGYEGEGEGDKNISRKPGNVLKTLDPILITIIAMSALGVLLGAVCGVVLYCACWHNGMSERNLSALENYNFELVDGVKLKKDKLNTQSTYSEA
# ADAM10 inh – human ADAM10 inhibitors, primary screen, biochemical, QFRET, HTS; 370,000 tested, 0.62% active; recombinant ADAM10, EDANS/DABCYL FRET peptide cleavage, 3 h; inhibition, % at 7 µM; Disintegrin and metalloproteinase domain-containing protein 10 (Homo sapiens), O14672;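 active = inhibition above a per-campaign cutoff equal to the mean of compounds falling between control-based bounds plus 3 SD, cut at about 20% in these data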
# ADAM10 confirm – human ADAM10 inhibitors, confirmation, biochemical, QFRET, triplicate. inhibition, % at 6.95 µM. ADAM10 QFRET peptide cleavage, EDANS fluorescence. 2,100 tested, 1% active. shares compounds with ADAM10 inh;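 active = inhibition above about 20% chosen separately for each screening run, limit read from the data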
# ADAM17 ctr – ADAM17 inhibitors, counter-screen for ADAM10 exosite inhibitor project, biochemical, QFRET, high throughput | shares compounds with ADAM10 inh | ADAM17 QFRET peptide cleavage, EDANS fluorescence | inhibition, % at 6.95 µM | 2,100 tested, 0.5% active;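 active = mean triplicate inhibition above the solvent-only control wells' mean plus 3 SD, cut at about 12% in these data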
# ADAM10 counter – ADAM10 inhibitors, counter-screen for ADAM17 exosite inhibitor project, biochemical, FRET, human ADAM10. shares compounds with ADAM17 inh. recombinant ADAM10, EDANS/DABCYL FRET peptide cleavage, 3 h. inhibition, % at 6.95 µM. 2,900 tested, 47% active. AID 743256, 2014;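 active = mean inhibition over the triplicate runs exceeds the activity threshold set in the earlier primary screen, cut at about 20% in these data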
# ADAM17 confirm – ADAM17 inhibitors, hit retest, confirmation, biochemical, QFRET peptide cleavage; inhibition, % at 6.95 µM; recombinant ADAM17, EDANS/DABCYL QFRET peptide cleavage; shares compounds with ADAM17 inh; 2,900 tested, 65% active;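 active = mean inhibition across replicates above the hit cutoff set in the primary screen, cut at about 8.5% in these data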
# A number is an active result; i = inactive; nt = no result given.
SMILES,HGIII-sPLA2 inh,ADAM17 inh,proKLK7 act,CendR NRP1 mod,ADAM10 inh,ADAM10 confirm,ADAM17 ctr,ADAM10 counter,ADAM17 confirm
CCc1nc2ccc(C(=O)Nc3cccc(NS(C)(=O)=O)c3)cn2c1N(CC)Cc1cccc(Br)c1,i,15,i,i,36,i,i,23,13
Clc1ccc(CSc2nnc(-c3cccs3)o2)cc1Cl,i,i,i,nt,i,nt,nt,nt,nt
Nc1ccc2nc(-c3ccccn3)[nH]c2c1,i,i,i,i,i,nt,nt,nt,nt
CN(C)c1ccc(NC(=O)c2cn(-c3ccccc3)nc2-c2cccs2)cc1,i,13,i,i,28,i,i,i,9.7
CCc1ccc(NC(=O)C(C)OC(=O)c2ccc(NS(=O)(=O)c3ccc(C)c([N+](=O)[O-])c3)cc2)cc1 (stereo not given),i,12,i,i,29,i,i,27,17
CC(=O)Nc1cccc(-c2ccnc3c2CC(C(=O)Nc2cccc(Oc4ccccc4)c2)O3)c1 (stereo not given),i,i,i,i,i,nt,nt,nt,nt
COC(=O)C[C@H]1CC[C@@H]2[C@@H](COc3ccc(NC(=O)C4CCCCC4)cc3C(=O)N2C)O1,i,i,i,nt,i,nt,nt,nt,nt
FC(F)(F)c1cccc(NC(=S)NCC2COc3ccccc3O2)c1 (stereo not given),i,9.2,i,i,28,i,i,44,18
CCOC(=O)CC[C@@H]1CC[C@]2(CCCN(Cc3nccn3C)C2)O1,i,i,i,nt,i,nt,nt,nt,nt
CN(Cc1ccccc1F)C(=O)C1C2C=CC3(CN(Cc4ccccc4)C(=O)C13)O2 (stereo not given),i,i,i,nt,i,nt,nt,nt,nt
CC(C)(C)OC(=O)NCCCC[C@H](NC(=O)c1nc[nH]c1C(=O)NCC(=O)OCc1ccccc1)C(=O)OC(C)(C)C,i,11,i,i,24,i,i,25,18
COc1ccc(-c2csc3ncnc(Oc4cccc5ccc(C)nc45)c23)cc1,i,8.9,i,i,21,i,i,i,i
CCC(CO)Nc1cccc2c1S(=O)(=O)N(Cc1cn(Cc3cccc(F)c3)nn1)Cc1ccccc1O2 (stereo not given),i,i,i,nt,i,nt,nt,nt,nt
COC(=O)c1cc(-c2ccccc2OC)c(=O)n2c1CCC2,i,i,i,nt,i,nt,nt,nt,nt
CCOc1ccccc1/C=N/NC(=O)Cc1csc(Nc2cccc(C(F)(F)F)c2)n1,i,i,i,i,i,nt,nt,nt,nt
C#CCN(C[C@@H]1[C@@H](OC(=O)NCc2ccccc2F)[C@@H](OC(=O)NCc2ccccc2F)Cn2c(=O)ccc(=O)n21)S(=O)(=O)c1ccc(C)cc1,i,9.4,i,i,24,i,i,22,12
CC(=O)Nc1cc(-c2ccccc2N(C)C)cn2c(-c3ccccc3)cnc12,i,i,i,i,i,nt,nt,nt,nt
O=c1[nH]cc(Cc2ccccc2)c(=O)[nH]1,i,i,i,i,i,nt,nt,nt,nt
CNS(=O)(=O)c1cccc(C(=O)OCC(=O)NC(C)CCc2ccccc2)c1 (stereo not given),i,i,i,i,i,nt,nt,nt,nt
COC(=O)[C@H](CC(C)C)N(CCCc1cn(Cc2ccc(C)cc2)nn1)S(=O)(=O)c1ccccc1Br,i,13,i,nt,23,i,i,24,16
CC(C)n1nnnc1C1(C)Cn2nccc2C(=O)N1Cc1cccc(C(F)(F)F)c1 (stereo not given),i,i,i,nt,i,nt,nt,nt,nt
CC(C)C[C@H](NC(=O)c1[nH]cnc1C(=O)N[C@@H](C)C(=O)OCc1ccccc1)C(=O)OCc1ccccc1,i,12,i,i,25,i,i,40,21
CC(C)(C)OC(=O)[C@H](Cc1ccccc1)NC(=O)c1nc[nH]c1C(=O)NCC(=O)OCc1ccccc1,i,11,i,i,30,i,i,44,20
COC(=O)CCCCC1SCC(NC(=O)OC)C1NC(=O)OC (stereo not given),i,i,i,i,i,nt,nt,nt,nt
CC(C)c1ccc(Nc2nc(NCc3ccco3)nc(N3CCOCC3)n2)cc1,i,12,i,i,31,i,i,23,13
SMILES,HGIII-sPLA2 inh,ADAM17 inh,proKLK7 act,CendR NRP1 mod,ADAM10 inh,ADAM10 confirm,ADAM17 ctr,ADAM10 counter,ADAM17 confirm
COC(=O)c1cc(=O)nc(NN=C(C)C)s1,i,i,i,nt,i,nt,nt,nt,nt
O=C(Nc1ccc(N2C(=O)CC3(CCCCC3)C2=O)c(Cl)c1)c1ccccn1,i,i,nt,nt,i,nt,nt,nt,nt
Cc1ccc(C)c(N2CCN(S(=O)(=O)c3ccc4c(c3)NC(=O)CS4)CC2)c1,i,12,i,i,20,i,i,34,18
Cc1nn(Cc2ccccc2)c(C)c1/C=N/NC(=O)CNc1cccc(C(F)(F)F)c1,i,11,i,i,21,i,i,i,10
COc1ccc(-n2c(SCC(=O)Nc3cc(C)c(NC(=O)c4ccccc4)cc3OC)nnc2-c2ccco2)cc1,i,12,i,nt,24,i,i,i,8.7
COc1ccc(C(O)c2nc(-c3ccc4ccccc4c3)cs2)cc1 (stereo not given),i,20,i,33,42,i,i,21,14
O=C(CN1CCN(S(=O)(=O)c2ccc(Br)cc2)CC1)N/N=C/c1ccc(Cl)c([N+](=O)[O-])c1,i,11,i,i,26,i,i,26,14
Cc1ccc(NC(=O)c2c(C(F)(F)F)nn(C)c2SCc2cccc(C(F)(F)F)c2)cc1C,i,14,i,i,37,i,i,45,25
